The assay is described as follows: NCI Yeast Anticancer Drug Screen. Data for the sgs1 strain (AID 173).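 Also: 0% = growth of vehicle-only control cultures.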 The conditions noted are these: S. cerevisiae sgs1 mutant, stronger effect = higher value. As to the method:
Growth inhibition of yeast strains with defined genetic alterations is measured as a screen for potential anti-cancer activity. Selected strains with alterations in DNA damage repair or cell cycle control were exposed to compounds and growth inhibition was measured relative to vehicle treated controls. The strain used in this assay is sgs1

SMILES strings stand for the structures. The panel holds about 79,000 compounds, 15% with a hit somewhere; the sample as a whole holds those more often. A number with no mark means an inactive call. The source made the active and inactive calls. Rule as the data show it: active = growth inhibition above about 70%; inactive = the rest.

Regarding `CCCC/C=C/C(C)(C(=O)OCC)C(=O)OCC`, the growth inhibition was -3% (at 1.2 µM); -1% (at 3.7 µM); 3% (at 11.0 µM); 6% (at 33.0 µM); 38% (at 100.0 µM).
The matching figures for `COc1cc(O)c(O)c(C(C)(C)C)c1`: 1%, 7%, 16%, 8% and 43%.
`N#CC(=Nc1ccccc1F)Nc1ccccc1F`: the growth inhibition was -3% (at 1.2 µM); -7% (at 3.7 µM); -6% (at 11.0 µM); 12% (at 33.0 µM); 24% (at 100.0 µM).
The matching figures for `CN(C)Cc1cc(N=Nc2ccc(Cl)cc2)ccc1OC(=O)c1ccccc1`: 0%, 5%, 9%, 42% and 74% (active).
For `O=P(NC1CCCCC1)(OCc1ccccc1)OCc1ccccc1` the same measures were 0%, -1%, 0%, 9% and 17%.
The matching figures for `CC1=C(SCc2ccccc2)C(=O)c2ccccc2C1=O`: -53%, -56%, -29%, 76% (active) and 90% (active).
In the case of `O=C(O)c1ccccc1/C=N/N=C1c2ccccc2-c2ccccc21`, the growth inhibition is, setting by setting: (at 1.2 µM) 0%; (at 3.7 µM) 2%; (at 11.0 µM) 1%; (at 33.0 µM) 4%; (at 100.0 µM) 3%.
The matching figures for `COc1cc(/C=C2\NC(=O)N(/C=C3\C(=O)Oc4ccccc4C3=O)C2=O)ccc1O`: -1%, -1%, 14%, 89% (active) and 97% (active).

The values above are taken from PubChem BioAssay (NCI).
